Bioassay records: PubChem, The Scripps Research Institute Molecular Screening Center
TEAD-YAP inh: TEAD-YAP interaction inhibition | inhibition, % at 9.12 µM | 1.4% of 640,000 active | HEK-TIYL cells, TEAD-Gal4/YAP UAS-luciferase luminescence; in the data active = inhibition above about 32%;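 also: 0% = median of test compound wells and 100% = reference inhibitor wells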
GPR151 activ: activators of human GPR151 | Q8TDV0 | PathHunter beta-arrestin GPR151 cells, luminescence | activation, % at 11.2 µM | 1% of 650,000 active | AID 1508602; in the data active = activation above about 4.9%;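 also: 0% = median of compound wells and 100% = cells with positive control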
MITF inh: blocks human microphthalmia-associated transcription factor. O75030. AlphaScreen MITF homodimerization, bead proximity signal. inhibition, % at 2.6 µM. 0.91% of 650,000 active. AID 1259374; in the data active = inhibition above about 50%;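 also: 0% = vehicle wells with protein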
Target sequence (O75030 whole entry, looked up): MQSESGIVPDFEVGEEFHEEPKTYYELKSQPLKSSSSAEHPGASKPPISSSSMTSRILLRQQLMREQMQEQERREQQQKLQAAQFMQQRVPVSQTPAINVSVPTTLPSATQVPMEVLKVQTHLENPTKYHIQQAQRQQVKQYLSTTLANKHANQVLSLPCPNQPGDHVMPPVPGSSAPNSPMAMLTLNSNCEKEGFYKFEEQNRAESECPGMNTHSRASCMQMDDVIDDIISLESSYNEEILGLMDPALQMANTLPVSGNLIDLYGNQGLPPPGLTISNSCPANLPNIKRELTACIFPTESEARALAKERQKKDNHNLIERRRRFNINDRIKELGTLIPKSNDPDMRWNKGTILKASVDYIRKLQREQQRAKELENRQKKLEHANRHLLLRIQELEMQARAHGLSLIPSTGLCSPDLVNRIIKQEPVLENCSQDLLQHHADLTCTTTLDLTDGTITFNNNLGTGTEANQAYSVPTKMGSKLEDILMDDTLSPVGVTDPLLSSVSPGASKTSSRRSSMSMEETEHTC
FBW7 activator: human FBW7 E3 ligase activation, primary screen; 0.13% of 650,000 active; AID 1259310; normalized activity (activation), % at 26.1 µM; Q969H0; AlphaScreen FBW7–phospho-cyclin E peptide binding, activator screen; in the data active = normalized activity above about 1.9%;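 also: purified mutant Fbw7 with reduced substrate affinity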
* = called active by the depositor; i = inactive. Rows were chosen to be rich in hits. Some 3.5% of all compounds tested hit in one or more screens of this group.

SMILES | TEAD-YAP inh | GPR151 activ | MITF inh | FBW7 activator
O=C(Nc1ccc(O)cc1)c1ccccc1Cl | 52* | -1 | 0 | 0
CC(=O)Nc1ccc(NC(=O)c2csc(-c3ccc(C(=O)N4CCN(C)CC4)cc3)n2)cc1 | 9 | 0 | 4 | 0
Cc1cc(/C=C(/C#N)c2nc3ccccc3[nH]2)c(C)n1-c1cccnc1 | 59* | 3 | 3 | 0
OCCNc1nc(N2CCOCC2)nc2c1ncn2-c1ccsc1 | 69* | 0 | 3 | 0
CCc1ccc(N2C(=O)C(Cl)=C(Nc3cccc(OC)c3)C2=O)cc1 | 54* | 1 | 13 | 0
CCC(=O)Nc1ccc(C2=NNC(=Nc3ccc(C)cc3)SC2)cc1 | -7 | 0 | 16 | 0
CC1(C)N=C(N)N=C(N)N1c1ccc(Oc2ccc(Cl)cc2)c(Cl)c1 | 37* | -1 | 7 | 0
O=C(NC1CC1)c1ccc(-c2nc(NCCN3CCOCC3)c3ncn(-c4ccccc4)c3n2)cc1 | 67* | 0 | -2 | 0
Cc1ccc(-c2cc(=O)c3cc(Cl)ccc3o2)cc1 | -59 | 4 | -9 | 0
COc1c(OC(C)=O)ccc(/C=N/NC(=O)COc2c(C)ccc(C)c2C)c1[N+](=O)[O-] | 52* | 2 | 7 | 1
Oc1c(C(Nc2ccc(F)cc2)c2ccncc2)ccc2cccnc12 (stereo not given) | -3 | -1 | 61* | -2
O=C(O)C1CCCN(c2nn3cc(-c4ccc(F)cc4)nc3s2)C1 (stereo not given) | 85* | -13 | -5 | 0
O=C(Nc1ccccc1-c1nc2ccccc2[nH]1)C1COc2ccccc2O1 (stereo not given) | -3 | 0 | -5 | 0
CC(C)(Oc1ccc(Cl)cc1)C(=O)N1CCN(CCNC(=O)c2ccc3c(c2)OCO3)CC1 | -1 | 2 | -5 | 0
CCOC(=O)COc1cccc(/C=C2\Oc3cc(OC)ccc3C2=O)c1 | -1 | 0 | 5 | 0
Cc1ccc(Nc2ccc3nonc3c2[N+](=O)[O-])c(C)c1 | -7 | 2 | 16 | 2.5*
Cc1ccc(-c2c(NC(C)c3ccccc3)c(=O)c2=O)cc1 (stereo not given) | 45* | 2 | 0 | 0
C[C@@H]1CN(C(=O)Nc2cccc(Nc3nccc(-c4ccc(N5CCC(O)CC5)c(C#N)c4)n3)c2)C[C@H](C)O1 | 40* | -1 | 15 | 1
CCOC(=O)c1cnc2c(OC)cccc2c1NCC1CCCN1CC (stereo not given) | 6 | 1 | -12 | 0
c1ccc(CN2CCC(c3ccncc3)CC2)nc1 | 3 | 0 | 9 | 0
Cc1ccccc1Nc1nc(N)nc(CN(C)CC(=O)Nc2ccc(F)cc2)n1 | 0 | 1 | -10 | 0
COc1ccc(C(C)=O)cc1CSc1nc2ccccc2c(=O)n1NC(=O)c1ccccc1 | -15 | -1 | 7 | 0
Cc1cc(C)c2c(n1)nn1c(NCc3ccco3)cc(C)nc21 | 7 | 1 | i | 254*
CN(C)c1ccc(Nc2nc(-c3ccccc3)cs2)cc1 | 43* | -7 | 38 | 0
O=C(Nc1ccc2c3c(cccc13)CC2)c1ccc([N+](=O)[O-])cc1[N+](=O)[O-] | 6 | -1 | -2 | 0
SMILES | TEAD-YAP inh | GPR151 activ | MITF inh | FBW7 activator
COc1cc(/C=C(/C#N)C(=O)Nc2ccc(O)cc2)ccc1O | 47* | 1 | 17 | 0
COCCOC(=O)c1ccc(NC(=O)c2ccc(C(C)(C)C)cc2)cc1 | 46* | 0 | 1 | -1
CCCc1cc(=O)oc2c(C)c(O)c(CN(C)C)cc12 | 9 | -2 | 6 | 0
CS(=O)(=O)Nc1cccc(S(=O)(=O)NC2=NCCC2)c1 | 4 | 0 | 10 | 0
COc1ccc(Cl)cc1C1=N/C(=C/c2ccc(C)o2)C(=O)O1 | 6 | -1 | 16 | 1
CCOc1ccc(/C=C2\C(=O)N(c3ccc(C(=O)OC(C)C)cc3)N=C2C)cc1OC | -9 | 2 | -7 | 0
Cc1cc(C)c(C(=O)/C=C/c2ccccc2F)c(=O)[nH]1 | 66* | 0 | -20 | 0
CC(=O)NC(c1ccccc1Cl)c1cc([N+](=O)[O-])c2cccnc2c1O (stereo not given) | 4 | -1 | 90* | -1
Cc1[nH]n(-c2ccccc2)c(=O)c1C(c1cccc(Br)c1)c1c(C)[nH]n(-c2ccccc2)c1=O | 1 | -1 | 0 | -1
Cc1ncn(-c2ccc(Nc3nccc(-c4ccc(N5CCCC(CO)C5)c(C#N)c4)n3)cc2)n1 (stereo not given) | 46* | 3 | 9 | 0
Cc1cc2cc(C#N)c(N3CCCN(C(=O)Nc4ccc(C#N)cc4)CC3)nc2cc1C | -7 | 0 | 7 | 0
O=C1NC(c2cccs2)/C(=C(\O)c2ccccc2)C1=O (stereo not given) | -9 | 0 | 12 | 0
CCCNC(=O)c1cccc(Nc2ccc(N3CCOCC3)cc2)n1 | 3 | 1 | -2 | 0
c1cnn(CCCNc2nncc(-c3ccc4c(c3)OCO4)n2)c1 | 85* | 0 | -14 | 1
Cc1ccc(-c2nn(CN3CCCc4ccccc43)c(=S)n2-c2ccccc2)cc1 | 49* | 1 | 14 | 0
O=c1cc(CN2CCN(Cc3ccc4c(c3)OCO4)CC2)c2cc(O)c(O)cc2o1 | -3 | 4 | 91* | -1
CC(C)=CC1(C)N2CC3([N+](=O)[O-])CN1CC([N+](=O)[O-])(C2)C3(C)C (stereo not given) | -2 | 2 | 12 | 0
CC1=NNC(=O)C1CC(=O)N/N=C/c1ccccc1[N+](=O)[O-] (stereo not given) | 12 | 1 | 1 | 0
Cc1cccc(NCC(=O)N/N=C/c2ccc(O)c(O)c2)c1 | -17 | 0 | 6 | 0
COc1cc(CNc2ccnc3c(-c4cccc(F)c4)cnn23)cc(OC)c1OC | 4 | 1 | 9 | 1.9*
CC(=O)Nc1nc(Cn2c(-c3nonc3NC(C)=O)nc3ccccc32)nc(NC(C)=O)n1 | -1 | 0 | -4 | 0
COc1ccc(CC2(C)OC(c3cccs3)=NN2C(C)=O)cc1 (stereo not given) | 36* | 1 | 0 | 0
CNS(=O)(=O)c1cc(O)c2c(S(=O)(=O)O)cc(S(=O)(=O)NC)cc2c1 | -5 | -1 | 12 | 0
O=C(N/N=C/c1c(O)ccc2ccccc12)c1n[nH]c([N+](=O)[O-])n1 | -5 | -1 | -3 | 0
CC1(Cc2ccc(F)cc2)C(=O)Nc2ccc(-c3cccnc3)cc21 (stereo not given) | 38* | 0 | 6 | 0
SMILES | TEAD-YAP inh | GPR151 activ | MITF inh | FBW7 activator
O=C(Nc1cccc(O)c1)c1noc2c1CCc1ccccc1-2 | 87* | -5 | 9 | 0
CC1(C)CC(=O)C=C(NNC(=O)Cc2ccccc2)C1 | -2 | -1 | 4 | 1
O=C(Nc1cc(C(F)(F)F)ccc1N1CCOCC1)c1cc2ccccc2oc1=O | -6 | 1 | -1 | 0
COc1ccc2oc(C(Cl)(Cl)Cl)cc(=O)c2c1 | 50* | -1 | 20 | 0
COc1ccc(Cl)cc1NC(=O)CN(c1cccc2ccccc12)S(C)(=O)=O | 5 | -1 | -7 | 0
Cc1cc(C)nc(N2CCC(CNC(=O)c3ccc(F)c(F)c3)CC2)n1 | -5 | 0 | 1 | 0
COc1ccc(C(=O)NCCOc2ccccc2OC)cc1OC | 4 | -2 | -1 | 0
